CYP2C9 inhib: human CYP2C9 inhibition; P11712; CYP2C9 Supersomes, luciferin-H conversion, luminescence; inhibition, % at 5 µM; hit rate 20% among 96,000; AID 777;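 active means blocking of liver enzyme CYP2C9 beyond about 50% at 5 µM, limit read from the data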
Cav3 T inh: blocks human Cav3.2 T-type calcium channel; Cav3.2-expressing cells, Fluo-4 calcium fluorescence FDSS; hits give low values; B-score at 10 µM; hit rate 4% among 100,000;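 active means single-dose well whose peak fluorescence ratio is a statistical outlier from its plate by either plate-standardised score or position-corrected B-score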
CYP2C9 activ: activators of human CYP2C9; activation factor at 5 µM; AID 1024; hit rate 1.4% among 96,000; recombinant CYP2C9, luciferin-H conversion, luminescence; hits give high values; factor 1 = untreated enzyme, 0 = blocked;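 active means activation factor of 2 or more for CYP2C9 at a 5 µM dose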
CYP2C19 activ: activators of human cytochrome P450 2C19 | P33261 | recombinant CYP2C19, luciferin-H EGE luminescence; hits give high values; 0 = fully inhibited enzyme, 1 = untreated enzyme | activation factor at 5 µM | 96,000 tested, under 10 active;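 active means activation factor of at least 2 at 5 µM in the primary screen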
CYP2C19 inh: blocks human cytochrome P450 2C19; P33261; CYP2C19 Supersomes, luciferin-H EGE luminescence, 30 min; inhibition, % at 5 µM; hit rate 21% among 96,000;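 active means CYP2C19 inhibition above a set limit at 5 µM in the primary screen, cut at about 50% in these data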
A number is an active result; . = inactive; / = no result given. The list is not random: actives were taken first. Their share in the collection is about 27%.

SMILES	CYP2C9 inhib	Cav3 T inh	CYP2C9 activ	CYP2C19 activ	CYP2C19 inh
O=C(NCc1ccco1)C1CC(c2cccc([N+](=O)[O-])c2)=NO1 (stereo unspecified)	.	.	.	.	.
COc1cc2cc(Oc3ccc4ccc(=O)oc4c3)c(=O)oc2cc1OC(=O)/C=C/c1ccccc1	/	.	/	/	/
Cc1cc(C)c(NC(=O)C2CCN(c3cnccn3)CC2)c(C)c1	/	.	/	/	/
O=C(Nc1nccs1)c1csc2c1CCCC2	/	.	/	/	/
COc1cc(C(C)=O)ccc1OCC(=O)c1cc(C)n(C2CC2)c1C	.	.	.	.	58.0
Cc1ccc(Nc2cc(-n3cccn3)ncn2)c(C)c1	.	.	.	.	61
CSc1cccc(NC(=O)C2CCN(S(C)(=O)=O)CC2)c1	.	.	.	.	.
COc1cc(S(=O)(=O)N2CCN(c3ccccc3F)CC2)ccc1Cl	90	.	.	.	99
O=C(/C=C/c1ccccc1Cl)NCCc1ccccc1	.	.	.	.	.
CCOc1ncccc1C(=O)OCC(=O)Nc1c(C)cc(C)cc1C	.	.	.	.	60.0
CCOC(=O)CSC1=C(C#N)C(c2ccccc2C)C2=C(CCCC2=O)N1 (stereo unspecified)	79	.	.	.	50
Cc1ccc(Oc2cc(C#N)c(C#N)cc2-n2nnc3ccccc32)cc1C	.	.	.	.	.
CCOC(=O)COc1c(Br)cc(/C=C2\SC(=O)N(CC(=O)N3CCCC3)C2=O)cc1OC	.	/	.	.	.
Cc1nc2cc(-c3ccsc3-n3c(C)ccc3C)[nH]n2c(=O)c1Cl	.	-4.7	.	.	.
C=CCSc1ncccc1C(=O)NCc1ccccc1	.	.	.	.	88
CN1CCN(CCCN2c3ccccc3Sc3ccc(C(F)(F)F)cc32)CC1	/	.	/	/	/
O=C(NCc1ccco1)C(c1ccccc1F)N(CC1CCCO1)C(=O)Cn1nnc2ccccc21 (stereo unspecified)	.	/	.	.	.
CCCc1nc2c(o1)CC(CC(C)SCC)CC2=O (stereo unspecified)	.	/	.	.	51
COc1ccc(-c2ccncc2)cc1OC	/	.	/	/	/
COc1cccc(C2CC(c3cccc(OC)c3)n3nc(N)nc3N2)c1 (stereo unspecified)	.	.	.	.	.
COc1ccc(-n2c(SCC(=O)Nc3nccs3)nnc2-c2ccoc2C)cc1	62	.	.	.	75
CCC1CCCCN1C(=O)CSc1nnc(CNC(=O)c2cc(OC)c(OC)c(OC)c2)o1 (stereo unspecified)	.	.	.	.	.
Cc1cccc2cc(COC(=O)c3ccccn3)c(=O)[nH]c12	.	.	.	.	.
c1ccc(C(CN2CCOCC2)c2ccccc2)cc1	.	.	.	.	58
CN1c2ccsc2C(O)=C(C(=O)Nc2ccccc2)S1(=O)=O	73	.	.	.	.
SMILES	CYP2C9 inhib	Cav3 T inh	CYP2C9 activ	CYP2C19 activ	CYP2C19 inh
Cc1csc2nc(CNC(=O)c3cccc(C(F)(F)F)c3)cn12	.	.	2	.	.
Clc1ccc(CN2C3=NCCN3c3ccccc32)cc1	.	.	.	.	.
CCCC1=C(C(=O)OCC)C(/C=C/c2ccccc2)n2ncnc2N1 (stereo unspecified)	52	.	.	.	91
Cc1cc2c(=O)n(NC(N)=O)c(C)nc2s1	.	.	.	.	.
COc1ccccc1N1CCN(S(=O)(=O)Cc2ccccc2Cl)CC1	.	.	4.3	.	73
O=S(=O)(c1ccc(Br)s1)N1CCCCC1	.	.	.	.	72.6
COC(=O)Nc1ccc(S(=O)(=O)N2CCCC(C(=O)Nc3cccc4c3OCCO4)C2)cc1 (stereo unspecified)	83.1	.	.	.	63.9
COc1ccc(OC)c(NC(=O)CSc2nnnn2-c2ccc3c(c2)OCO3)c1	.	.	.	.	.
CCn1c(CC(=O)Nc2ccc(C)c(Cl)c2)nnc1SCC(=O)Nc1nc(C)cs1	63	.	.	.	.
Cc1ccc2c(C)nc(NC3=NCN(CCc4ccccc4)CN3)nc2c1	.	/	.	.	.
CCn1c(SCC(=O)Nc2ccc3c(c2)OCCO3)nnc1-c1ccco1	.	.	.	.	.
CCOc1cc2nc(-c3ccc(OC)c(OC)c3)nc(N3CCOCC3)c2cc1OC	.	-5.97	.	.	.
O=C(COc1ccccc1Cl)NCc1ccco1	.	.	.	.	.
CC(CCc1ccccc1)NC(=O)CN1CCN(Cc2ccc(Cl)cc2)C1=O (stereo unspecified)	56	-8.2	.	.	71
CC1(C)OC(=O)N(c2ccccc2)C12C=Cc1cc(Br)ccc1O2 (stereo unspecified)	85.0	-6.2	.	.	82.8
Cc1csc(NC(=O)CSc2nnc(-c3ccccc3)o2)n1	.	.	.	.	.
Nc1nc(Cl)cc(N2CCC(c3cc(-c4ccc(Cl)cc4)n[nH]3)CC2)n1	.	.	.	.	.
O=C(NCc1ccc(OC(F)(F)F)cc1)C1CC(c2c(Cl)cccc2Cl)=NO1 (stereo unspecified)	.	.	.	.	87
O=C(O)CC[C@@H](C(=O)O)N1C(=O)c2ccccc2C1=O	/	.	/	/	/
COC(=O)C1=CNC=C(C(=O)OC)C1c1cccc(OC)c1	79	.	.	.	86
COc1cccc(-c2cc(C(=O)NCCc3ccccc3)no2)c1	.	.	.	.	.
CCc1cc(=O)oc2cc(C)c3c(C)coc3c12	.	/	.	.	63
O=C(c1cc2ccccc2oc1=O)N1CCN(C(=O)C2CCCO2)CC1 (stereo unspecified)	.	.	.	.	.
CCOc1cc(S(=O)(=O)NCC2OCCc3ccccc32)c(OCC)cc1-n1cnnn1 (stereo unspecified)	50.8	.	.	.	.
CC1=C(C#N)C(c2ccc3ncccc3c2)C(C#N)=C(C)N1	68.7	.	.	.	83.2
SMILES	CYP2C9 inhib	Cav3 T inh	CYP2C9 activ	CYP2C19 activ	CYP2C19 inh
O=C(c1cccn2c(=O)c3cc(Br)ccc3nc12)N1CCN(c2ccccn2)CC1	59	.	.	.	.
CCOC(=O)c1oc2ccccc2c1CN1CCN(C(=O)c2ccccc2)CC1	.	.	.	.	.
CCOCCCNC(=O)c1ccc(N(C)S(=O)(=O)c2ccc(OC)cc2)cc1	78	.	.	.	.
O=C(NCCc1cccs1)C1CC(c2c(Cl)cccc2Cl)=NO1 (stereo unspecified)	.	.	2.2	.	60
O=C(c1ccccc1)N1CCc2ccccc21	.	.	.	.	.
O=C(CCN1C(=O)COc2ccccc21)NCc1cccnc1	/	.	/	/	/
CC1(C)NC(=O)N(CCCCOc2ccc3c(c2)CCC3)C1=O	.	.	.	.	78.3
Cn1c(=O)cc(N2CCc3ccccc32)[nH]c1=O	.	.	.	.	.
CCOC(=O)c1ccc(NC2c3ccccc3C(=O)N2c2ccccn2)cc1 (stereo unspecified)	.	.	.	.	.
CCOC(=O)c1c(-c2ccsc2)csc1N	.	.	.	.	63
COc1ccc(S(=O)(=O)N2CCN(c3ccccc3OC)CC2)cc1OC	.	.	.	.	80
O=C(CSc1nccc(=O)[nH]1)Nc1ccc(Br)c(Cl)c1	79	.	.	.	.

High-throughput results from PubChem.
